Data as given in paper PMC4336329 (PLoS ONE, 2015).
Among all 310,000 compounds or so, about 14,000 (4.5%) showed an effect of 50% or more. Effects have a minus sign here. For the sample, strong results were picked, then their nearest neighbours and some compounds at random.

What follows are compounds tested against human ether-à-go-go-related gene (hERG) potassium channel (human, UniProt Q12809) (assay: primary screen, population patch clamp on CHO cells stably expressing hERG; higher = less effect of the substance).
Chain of human ether-à-go-go-related gene (hERG) potassium channel (Q12809 whole entry, looked up): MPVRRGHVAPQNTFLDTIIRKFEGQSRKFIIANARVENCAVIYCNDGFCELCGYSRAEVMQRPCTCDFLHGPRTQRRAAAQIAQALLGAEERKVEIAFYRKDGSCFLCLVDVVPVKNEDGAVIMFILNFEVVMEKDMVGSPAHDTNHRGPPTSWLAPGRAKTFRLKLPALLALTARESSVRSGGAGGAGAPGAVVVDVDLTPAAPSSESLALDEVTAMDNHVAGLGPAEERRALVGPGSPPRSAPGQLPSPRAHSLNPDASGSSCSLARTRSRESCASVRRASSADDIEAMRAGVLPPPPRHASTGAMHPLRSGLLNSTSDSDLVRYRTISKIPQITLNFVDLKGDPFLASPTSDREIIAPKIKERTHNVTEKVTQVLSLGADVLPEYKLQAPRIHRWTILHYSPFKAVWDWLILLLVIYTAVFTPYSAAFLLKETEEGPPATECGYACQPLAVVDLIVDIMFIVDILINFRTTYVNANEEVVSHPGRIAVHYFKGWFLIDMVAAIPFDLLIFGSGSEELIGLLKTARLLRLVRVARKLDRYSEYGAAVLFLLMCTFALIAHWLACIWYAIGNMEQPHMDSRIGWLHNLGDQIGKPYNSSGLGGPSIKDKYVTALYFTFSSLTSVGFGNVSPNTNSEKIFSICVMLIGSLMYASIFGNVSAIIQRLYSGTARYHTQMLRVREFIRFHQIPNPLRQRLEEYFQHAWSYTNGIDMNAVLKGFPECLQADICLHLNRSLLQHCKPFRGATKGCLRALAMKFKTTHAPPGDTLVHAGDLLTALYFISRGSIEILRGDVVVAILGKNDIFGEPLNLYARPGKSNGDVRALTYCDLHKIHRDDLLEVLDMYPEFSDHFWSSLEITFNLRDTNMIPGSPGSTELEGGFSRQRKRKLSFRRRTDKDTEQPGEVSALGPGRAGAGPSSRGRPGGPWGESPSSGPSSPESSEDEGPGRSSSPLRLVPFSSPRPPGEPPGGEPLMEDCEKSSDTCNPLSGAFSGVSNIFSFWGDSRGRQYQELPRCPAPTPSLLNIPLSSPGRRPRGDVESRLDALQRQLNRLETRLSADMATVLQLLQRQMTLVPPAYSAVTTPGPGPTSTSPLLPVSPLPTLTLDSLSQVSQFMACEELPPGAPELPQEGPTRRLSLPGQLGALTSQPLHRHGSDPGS
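Further: peak tail current of the secondary pulse compared with the same well before compound.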

First: CC[C@@H]1[C@H]2CCCC(=O)N3CC[C@@H](C[C@@H]1Nc1ccccc1)[C@@H]23
Second: CCCN1CCC(NC(=O)c2cccc(Oc3ccccc3)c2)CC1
The “hERG current change (%, negative = inhibition) at 10uM” value of the first is higher: -3.88% for the first, -51.9% for the second.

First: Cc1ccc(NC(=O)COC(=O)c2cccc(OC(F)F)c2)cc1S(=O)(=O)N1CCCCC1
Second: CC(=O)c1c(C)[nH]c(C(=O)Nc2cc(S(=O)(=O)N3CCCCC3)ccc2C)c1C
The “hERG current change (%, negative = inhibition) at 10uM” value of the first is lower: -21.1% for the first, 2.24% for the second.

Going from `CCc1c(C)nc(N)n2c(SCC(=O)Nc3ccccc3)nnc12` to `COc1cccc(NC(=O)Cc2ccccc2)c1`, the “hERG current change (%, negative = inhibition) at 10uM” value falls from 12.5% to -3.98%.

Going from `O=C1NC(Cc2c[nH]c3ccccc23)C(=O)N1CCOc1ccccc1` (stereo not shown) to `CC(C)(C)N1CC(c2nc3ccccc3n2CCOc2ccccc2)CC1=O` (stereo not shown), the “hERG current change (%, negative = inhibition) at 10uM” value falls from -22.7% to -26.1%.

Going from `O=C(CCC(=O)N1CCSc2ccccc21)Nc1ccc(F)cc1` to `CC(=O)Nc1ccc(CN2CCC(Oc3ccc(C(=O)N4CCCC4)cc3)CC2)cc1`, the “hERG current change (%, negative = inhibition) at 10uM” value falls from -4.12% to -21.3%.

Going from `Cc1oc(-c2ccccc2F)nc1CS(=O)CC(=O)NCc1ccccn1` (stereo not shown) to `COCC(C)N1CCC(Oc2ccc(C(=O)NCc3ccccn3)cc2)CC1` (stereo not shown), the “hERG current change (%, negative = inhibition) at 10uM” value rises from -0.614% to 13.1%.

Going from `O=C(c1ccc(OC2CCN(Cc3ccccc3O)CC2)cc1)N1CCCCC1` to `O=C(c1ccc(OC2CCN(Cc3ccccc3C(F)(F)F)CC2)cc1)N1CCCCC1`, the “hERG current change (%, negative = inhibition) at 10uM” value falls from 3.29% to 2.01%.

Compared with `Cn1cc(CN2CCC(Oc3ccc(C(=O)N4CCCCC4)cc3)CC2)cn1`, `Cn1cc(CN2CCC(Oc3ccc(C(=O)N4CCCC4)cc3)CC2)cn1` is higher in “hERG current change (%, negative = inhibition) at 10uM” value: 8.81% for the first, 9.86% for the second.

Compared with `CC(C)c1ccc(CN2CCC(Oc3ccc(C(=O)N4CCCC4)cc3)CC2)cc1`, `O=C(c1ccc(OC2CCN(Cc3ccc(F)cc3)CC2)cc1)N1CCCC1` is higher in “hERG current change (%, negative = inhibition) at 10uM” value: -71.6% for the first, -24% for the second.

Compared with `CC(C)n1cc(CN2CCC(Oc3ccc(C(=O)N4CCCCC4)cc3)CC2)cn1`, `CC(C)n1cc(CN2CCC(Oc3ccc(C(=O)N4CCCC4)cc3)CC2)cn1` is higher in “hERG current change (%, negative = inhibition) at 10uM” value: -31.6% for the first, -9.96% for the second.

First: CCn1cc(CN2CCC(Oc3ccc(C(=O)N4CCCCC4)cc3)CC2)cn1
Second: CCc1ccc(CN2CCC(Oc3ccc(C(=O)N4CCCCC4)cc3)CC2)cc1
The “hERG current change (%, negative = inhibition) at 10uM” value of the first is higher: -5.09% for the first, -78.4% for the second.

First: O=C(c1ccc(OC2CCN(Cc3ccc(C(F)(F)F)cc3)CC2)cc1)N1CCCCC1
Second: CSc1ccc(CN2CCC(Oc3ccc(C(=O)N4CCCC4)cc3)CC2)cc1
The “hERG current change (%, negative = inhibition) at 10uM” value of the first is higher: -57.2% for the first, -71.1% for the second.

Compared with `C=CCOc1ccccc1CN1CCC(Oc2ccc(C(=O)N3CCCC3)cc2)CC1`, `C=CCOc1ccccc1CN1CCC(Oc2ccc(C(=O)N3CCCCC3)cc2)CC1` is lower in “hERG current change (%, negative = inhibition) at 10uM” value: -41.8% for the first, -57.6% for the second.

Compared with `O=C(c1ccc(OC2CCN(Cc3cccc(F)c3)CC2)cc1)N1CCCCC1`, `CSc1cccc(CN2CCC(Oc3ccc(C(=O)N4CCCCC4)cc3)CC2)c1` is lower in “hERG current change (%, negative = inhibition) at 10uM” value: -23.4% for the first, -25.2% for the second.

First: Cc1ccc2c(c1)N(CCCC(=O)NCCC1=CCCCC1)C(=O)CO2
Second: CCc1ccc(-c2cc(C)no2)cc1S(=O)(=O)N1CCOc2ccc(C)cc21
The “hERG current change (%, negative = inhibition) at 10uM” value of the first is lower: -9.81% for the first, 13.1% for the second.

First: CCOc1cc(N2CCOCC2)c(OCC)cc1NC(=O)COC(=O)c1cc2ccccc2cc1O
Second: COc1cc(OC)cc(C(=O)NC2CCN(CCCOc3ccccc3)CC2)c1
The “hERG current change (%, negative = inhibition) at 10uM” value of the first is higher: -11.7% for the first, -70.2% for the second.

Going from `Cc1c(NC(=O)C(C)N(c2ccccc2)S(C)(=O)=O)c(=O)n(-c2ccccc2)n1C` (stereo not shown) to `O=C(Cn1ncc2c3ccccc3n(Cc3ccccc3)c2c1=O)NC1CCCC1`, the “hERG current change (%, negative = inhibition) at 10uM” value falls from 18.7% to 10.1%.

Going from `O=C(CCl)Nc1cccc(S(=O)(=O)NC2=NCCC2)c1` to `CS(=O)(=O)c1ccc(-c2cccc(NC(=O)COc3ccc(Cl)cc3)c2)nn1`, the “hERG current change (%, negative = inhibition) at 10uM” value rises from -0.632% to 6.7%.

Going from `COc1cccc(CN2CCC(Oc3ccc(C(=O)N4CCCCC4)cc3)CC2)c1` to `CCOc1cccc(CN2CCC(Oc3ccc(C(=O)N4CCCC4)cc3)CC2)c1`, the “hERG current change (%, negative = inhibition) at 10uM” value falls from -25.3% to -27.4%.

First: COc1cc(C)c(CN2CCC(Oc3ccc(C(=O)N4CCCC4)cc3)CC2)cc1C
Second: COc1ccc(CN2CCC(Oc3ccc(C(=O)N4CCCCC4)cc3)CC2)cc1C
The “hERG current change (%, negative = inhibition) at 10uM” value of the first is higher: -43.1% for the first, -45.7% for the second.

Going from `COc1ccc(CN2CCC(Oc3ccc(C(=O)N4CCCC4)cc3)CC2)c(F)c1` to `CCc1ccc(CN2CCC(Oc3ccc(C(=O)N4CCCC4)cc3)CC2)cc1`, the “hERG current change (%, negative = inhibition) at 10uM” value falls from -51.4% to -81.3%.

First: COC(=O)c1ccc(CN2CCC(Oc3cccc(C(=O)N4CCOCC4)c3)CC2)cc1
Second: COC(=O)c1ccc(CN2CCC(Oc3cccc(C(=O)N4CCCC4)c3)CC2)cc1
The “hERG current change (%, negative = inhibition) at 10uM” value of the first is higher: -22.7% for the first, -50.8% for the second.

Compared with `CSc1cccc(CN2CCC(Oc3cccc(C(=O)N4CCCC4)c3)CC2)c1`, `CSc1ccc(CN2CCC(Oc3cccc(C(=O)N4CCCC4)c3)CC2)cc1` is lower in “hERG current change (%, negative = inhibition) at 10uM” value: -44.4% for the first, -60.7% for the second.

First: O=C(c1cccc(OC2CCN(Cc3cc(F)cc(F)c3)CC2)c1)N1CCCC1
Second: O=C(c1cccc(OC2CCN(Cc3cccc(OCCO)c3)CC2)c1)N1CCCC1
The “hERG current change (%, negative = inhibition) at 10uM” value of the first is lower: -34.9% for the first, -2.71% for the second.

First: COc1ccc(NC(=O)Nc2nnc(C(C)(C)C)s2)cc1
Second: COc1ccc(NC(=O)Nc2cccc(Cl)c2Cl)c(OC)n1
The “hERG current change (%, negative = inhibition) at 10uM” value of the first is lower: -18.8% for the first, 3.16% for the second.

Compared with `COC(=O)C(Cc1ccccc1)OS(N)(=O)=O` (stereo not shown), `COc1cc(OC)cc(C(=O)NCCOc2ccccc2)c1` is lower in “hERG current change (%, negative = inhibition) at 10uM” value: 16.1% for the first, -17.6% for the second.

First: COCCN1CN=C(NS(=O)(=O)c2ccc(C)cc2)NC1
Second: CCN(C1=NS(=O)(=O)c2ccccc21)N(CC)S(=O)(=O)c1ccc(C)cc1
The “hERG current change (%, negative = inhibition) at 10uM” value of the first is lower: 16.3% for the first, 19.8% for the second.

Going from `COc1cc(NC(=O)COc2cccc3c2OC(C)(C)C3)cc(OC)c1OC` to `COc1cc(OC)cc(C(=O)NNC(=O)CCCOc2ccccc2)c1`, the “hERG current change (%, negative = inhibition) at 10uM” value falls from -6.09% to -18.4%.

Compared with `CCOC(=O)Cc1csc(NC(=O)c2ccc(S(=O)(=O)N3CCOCC3)cc2)n1`, `Cc1ccc2nc(N(CCCN(C)C)C(=O)c3ccc(S(=O)(=O)N(C)C)cc3)sc2c1.Cl` is lower in “hERG current change (%, negative = inhibition) at 10uM” value: -2.52% for the first, -42.1% for the second.

Going from `CN1CCN(C(=O)CSc2ccc(C(F)(F)F)cc2[N+](=O)[O-])CC1` to `CN1CCC(NC(=O)c2cccc(Oc3ccccc3)c2)CC1`, the “hERG current change (%, negative = inhibition) at 10uM” value rises from -10.2% to -8.93%.

Compared with `COC(=O)c1ccc(CN2CCC(Oc3ccc(C(=O)N4CCCCC4)cc3)CC2)cc1`, `COCCNC(=O)c1cccc(OC2CCN(Cc3cccc(SC)c3)CC2)c1` is higher in “hERG current change (%, negative = inhibition) at 10uM” value: -51.7% for the first, -35.2% for the second.

Going from `CC(=O)O[C@@H]1/C=C/[C@](C)(O)C[C@@H](C)C/C=C/[C@H]2[C@H](O)C(C)=C(C)[C@H]3[C@H](Cc4ccccc4)NC(=O)[C@@]123` to `COCC(C)N1CCC(Oc2cccc(C(=O)NCCc3ccccc3)c2)CC1` (stereo not shown), the “hERG current change (%, negative = inhibition) at 10uM” value falls from -15.4% to -66.3%.

First: Cl.Oc1ccc(CC2CC3CCN2CC3)cc1O (stereo not shown)
Second: COc1cccc(OCCCCN2CCCCC2)c1
The “hERG current change (%, negative = inhibition) at 10uM” value of the first is higher: 12.7% for the first, -8.36% for the second.

First: O=C(Cc1cccs1)N/N=C\c1ccc(O)cc1
Second: COc1ccc(/C=N/NC(=O)c2cccc([N+](=O)[O-])c2)cc1OS(=O)(=O)c1ccc(C)cc1
The “hERG current change (%, negative = inhibition) at 10uM” value of the first is higher: 14.5% for the first, -16.1% for the second.

Compared with `CCc1ccc2nc(N(CCN(C)C)C(=O)c3ccc4ccccc4c3)sc2c1.Cl`, `Cc1ccc2nc(N(CCN(C)C)C(=O)c3ccc4ccccc4c3)sc2c1.Cl` is higher in “hERG current change (%, negative = inhibition) at 10uM” value: 0.369% for the first, 15.9% for the second.

First: Cc1cccc2sc(N(CCCN(C)C)C(=O)c3ccc4ncsc4c3)nc12
Second: Cc1ccc2nc(N(CCCN(C)C)C(=O)c3ccc4ncsc4c3)sc2c1
The “hERG current change (%, negative = inhibition) at 10uM” value of the first is higher: -45% for the first, -61.4% for the second.

Going from `CCc1ccc2nc(N(CCN(C)C)C(=O)c3ccc4ncsc4c3)sc2c1.Cl` to `CC(C)(C)NC(=O)C(c1cccs1)N(C(=O)c1csnn1)c1cccc(F)c1` (stereo not shown), the “hERG current change (%, negative = inhibition) at 10uM” value rises from -60.6% to -7.68%.

Compared with `O=C(CCNC(=O)c1ccc([N+](=O)[O-])cc1)NC1CCCCCC1`, `O=C(NC1CC1)c1cccc(Oc2ccccc2)c1` is higher in “hERG current change (%, negative = inhibition) at 10uM” value: -25.3% for the first, 1.52% for the second.

First: CCSc1nsc(NC(=O)Nc2ccc(F)cc2F)n1
Second: CC(C)NC(=O)CCS(=O)(=O)c1ccc(Br)s1
The “hERG current change (%, negative = inhibition) at 10uM” value of the first is higher: 24.1% for the first, 16.1% for the second.

Going from `O=S(=O)(c1ccc(Cl)s1)N1CCc2ccccc2C1` to `c1ccc(OCCCCN2CCOCC2)cc1`, the “hERG current change (%, negative = inhibition) at 10uM” value falls from 7.13% to -14.5%.

Going from `NC(=S)Nc1cc(Cl)cc(Cl)c1` to `Cc1cc(OC(C)C(=O)NCC2CCC(C(=O)O)CC2)c2c(C)cc(=O)oc2c1` (stereo not shown), the “hERG current change (%, negative = inhibition) at 10uM” value rises from 17.1% to 24.5%.

Compared with `COCc1cc(OC(=O)N(C)C)nc2c1c(C)nn2C`, `COc1ccc(C2(O)CCN(CCCCOc3ccccc3)CC2)cc1` is lower in “hERG current change (%, negative = inhibition) at 10uM” value: -9.48% for the first, -70.6% for the second.

`O=C(CNC(=O)C12CC3CC(CC(C3)C1)C2)N/N=C\c1ccco1` was tested, and the “hERG current change (%, negative = inhibition) at 10uM” value was 5.05%.
